Data from PubChem BioAssay (EPA / NIEHS).
Where “and” joins values, the source holds several entries; their conditions need not be identical. Equal entries are not always repeated. Inconclusive results are not listed. A structure can be active in one record and inactive in another. Calls of active or inactive are those of the source. How the source made its calls, unless noted: active means hit-call score of the fitted dose curve at least 0.9, where 1 is the maximum; inactive means score below 0.9.

Key:
[1] = BSK_3C_VCAM1: BioMAP Diversity Plus: 3C Assay for Vascular cell adhesion molecule 1 (VCAM1) Biomarker Activity (AID 2282999); settings: BioMAP 3C HUVEC, VCAM1 ELISA, cytokine-stimulated; actives raise or lower the signal
Summary of the method: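 HUVEC primary cells, 24 h compound exposure; VCAM-1 by ELISA; gain/loss of signal fitted bidirectionally vs DMSO baseline.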

[2] = BSK_4H_Eotaxin3: BioMAP Diversity Plus: 4H Assay for Eotaxin 3 Biomarker Activity (AID 2283000); settings: primary human endothelial cells (HUVEC); actives raise or lower the signal
Summary of the method: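 Human umbilical vein endothelial cells (BSK_4H system) dosed with test chemical; Eotaxin-3 (CCL26) measured by ELISA 24 h after dosing. Bidirectional curve fitting relative to DMSO negative control as baseline.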

[3] = biological target: human Peroxisome Proliferator-activated Receptor alpha (PPARa), PPARA (gene 5465) (UniProt Q07869); experiment: ATG_PPARa_TRANS: Attagene TRANS-FACTORIAL HepG2 Assay for human Peroxisome Proliferator-activated Receptor alpha (PPARa) (AID 2283001; active means hit-call score of the fitted dose curve at least 0.9, where 1 is the maximum)
Chain of human Peroxisome Proliferator-activated Receptor alpha (PPARa), PPARA (gene 5465) (Q07869 whole entry, looked up, the tested form may be a part): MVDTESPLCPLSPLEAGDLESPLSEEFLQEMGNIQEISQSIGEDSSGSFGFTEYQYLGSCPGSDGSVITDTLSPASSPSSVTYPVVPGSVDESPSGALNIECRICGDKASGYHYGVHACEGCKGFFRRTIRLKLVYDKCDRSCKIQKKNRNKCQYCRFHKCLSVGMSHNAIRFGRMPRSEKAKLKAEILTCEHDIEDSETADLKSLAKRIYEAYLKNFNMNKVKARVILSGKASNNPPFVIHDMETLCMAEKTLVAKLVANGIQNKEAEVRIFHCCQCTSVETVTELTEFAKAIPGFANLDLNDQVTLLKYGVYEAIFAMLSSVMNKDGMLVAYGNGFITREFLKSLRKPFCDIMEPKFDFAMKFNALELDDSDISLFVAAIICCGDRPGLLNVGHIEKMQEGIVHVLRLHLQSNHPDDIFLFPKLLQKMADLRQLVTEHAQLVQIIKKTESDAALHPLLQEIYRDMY
Summary of the method: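 Transient HepG2 transfection, GAL4-UAS reporters, NR-Gal4 chimeras; 24 h compound exposure. Readout: reporter transcripts by RT-PCR, 6-FAM primer extension, HpaI digest, capillary electrophoresis. Positive direction vs DMSO baseline.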

[4] = biological target: human Peroxisome Proliferator-activated Receptor delta (PPARd), PPARD (gene 5467) (UniProt Q03181); experiment: ATG_PPARd_TRANS: Attagene TRANS-FACTORIAL HepG2 Assay for human Peroxisome Proliferator-activated Receptor delta (PPARd) (AID 2283002; active means hit-call score of the fitted dose curve at least 0.9, where 1 is the maximum)
Chain of human Peroxisome Proliferator-activated Receptor delta (PPARd), PPARD (gene 5467) (Q03181 whole entry, looked up, the tested form may be a part): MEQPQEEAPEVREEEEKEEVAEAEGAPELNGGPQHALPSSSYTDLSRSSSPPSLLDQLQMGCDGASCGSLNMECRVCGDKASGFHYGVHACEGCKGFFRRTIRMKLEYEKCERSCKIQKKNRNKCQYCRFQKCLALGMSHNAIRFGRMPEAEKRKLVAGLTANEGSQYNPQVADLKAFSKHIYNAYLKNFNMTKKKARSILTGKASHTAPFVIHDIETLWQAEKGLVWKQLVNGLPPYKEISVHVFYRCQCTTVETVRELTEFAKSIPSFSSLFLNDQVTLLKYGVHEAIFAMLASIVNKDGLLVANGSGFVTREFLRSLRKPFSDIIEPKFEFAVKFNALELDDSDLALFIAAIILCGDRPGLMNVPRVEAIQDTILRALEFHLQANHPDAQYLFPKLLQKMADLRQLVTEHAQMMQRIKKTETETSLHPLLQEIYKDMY
Summary of the method: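 Fluorescence from capillary electrophoresis of labelled RT-PCR reporter fragments gives the signal; DMSO sets baseline. Cells: HepG2 transiently carrying GAL4-UAS reporter units plus chimeric nuclear receptor-Gal4 proteins, exposed to chemicals for 24 h.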

[5] = read-out: Intercellular Adhesion Molecule 1 (ICAM1), ICAM1 (gene 3383); experiment: BSK_3C_ICAM1: BioMAP Diversity Plus: 3C Assay for Intercellular Adhesion Molecule 1 (ICAM1) Biomarker Activity (AID 2283003); settings: primary human endothelial cells (HUVEC); actives raise or lower the signal
Summary of the method: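 Using DMSO as baseline, bidirectional curve fitting was applied to ICAM-1 ELISA signals from HUVEC in the 3C system, measured 24 h after compound addition.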

[6] = BSK_3C_Proliferation: Cell Proliferation Assessment in the BioMAP Diversity Plus: 3C Assay (AID 2283006); settings: primary human endothelial cells (HUVEC);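 on AC50: potency may reflect either rise or fall in cell number versus DMSO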
Summary of the method: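 Measured here: sulforhodamine B (0.1%) staining of TCA-fixed sub-confluent umbilical vein endothelial cultures 48 h post-dosing, absorbance 560 nm. DMSO served as negative control and baseline; both signal gain and loss were modelled.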

[7] = biological target: Peroxisome proliferator-activated receptor gamma (Homo sapiens) (UniProt P37231); experiment: ATG_PPARg_TRANS: Attagene TRANS-FACTORIAL HepG2 Assay for human Peroxisome Proliferator-activated Receptor-gamma (PPARg) (AID 2283007; active means hit-call score of the fitted dose curve at least 0.9, where 1 is the maximum)
Chain of Peroxisome proliferator-activated receptor gamma (Homo sapiens) (P37231 whole entry, looked up): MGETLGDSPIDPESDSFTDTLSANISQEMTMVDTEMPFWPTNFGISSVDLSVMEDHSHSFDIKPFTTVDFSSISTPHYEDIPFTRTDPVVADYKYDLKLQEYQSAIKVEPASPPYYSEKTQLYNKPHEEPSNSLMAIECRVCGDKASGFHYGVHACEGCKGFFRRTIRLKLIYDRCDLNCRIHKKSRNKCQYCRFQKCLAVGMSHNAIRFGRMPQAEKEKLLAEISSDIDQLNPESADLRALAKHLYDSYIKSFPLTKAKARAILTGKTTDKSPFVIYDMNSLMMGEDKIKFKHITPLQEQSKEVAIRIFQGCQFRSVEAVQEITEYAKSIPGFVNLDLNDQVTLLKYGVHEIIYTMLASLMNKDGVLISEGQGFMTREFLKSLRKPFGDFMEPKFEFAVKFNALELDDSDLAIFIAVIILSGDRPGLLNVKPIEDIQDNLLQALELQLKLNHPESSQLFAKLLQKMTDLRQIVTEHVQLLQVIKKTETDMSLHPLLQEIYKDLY
Summary of the method: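 Human hepatoma HepG2, transient MRTU transfection, 24 h treatment. mRNA reporter signal by RT-PCR plus capillary electrophoresis, fluorescence detection; fitted for increase over DMSO negative control.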

[8] = biological target: Nuclear receptor subfamily 1 group I member 2 (Homo sapiens) (UniProt O75469); experiment: ATG_PXR_TRANS: Attagene TRANS-FACTORIAL HepG2 Assay for human Pregnane X Receptor (PXR) (AID 2283008; active means hit-call score of the fitted dose curve at least 0.9, where 1 is the maximum)
Chain of Nuclear receptor subfamily 1 group I member 2 (Homo sapiens) (O75469 whole entry, looked up, the tested form may be a part): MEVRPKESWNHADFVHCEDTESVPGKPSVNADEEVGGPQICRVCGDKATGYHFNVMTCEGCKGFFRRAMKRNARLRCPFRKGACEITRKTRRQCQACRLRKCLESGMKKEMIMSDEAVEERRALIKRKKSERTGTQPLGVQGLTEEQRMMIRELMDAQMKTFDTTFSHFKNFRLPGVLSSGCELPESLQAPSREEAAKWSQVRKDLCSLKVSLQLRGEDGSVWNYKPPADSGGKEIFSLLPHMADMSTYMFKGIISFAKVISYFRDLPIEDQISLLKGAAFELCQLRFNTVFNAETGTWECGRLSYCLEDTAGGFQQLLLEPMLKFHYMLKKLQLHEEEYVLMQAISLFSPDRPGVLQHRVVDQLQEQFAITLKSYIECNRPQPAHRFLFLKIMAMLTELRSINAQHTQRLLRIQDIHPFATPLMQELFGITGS
Summary of the method: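 Transactivation by exogenous PXR–GAL4 fusion measured as reporter transcript induction after 24 h compound treatment of transfected human HepG2 cells. Read-out via RT-PCR and capillary electrophoresis of labelled fragments, fitted upward relative to DMSO.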

[9] = biological target: human RAR-related Orphan Receptor gamma (RORg), RORC (gene 6097) (UniProt P51449); experiment: ATG_RORg_TRANS: Attagene TRANS-FACTORIAL HepG2 Assay for human RAR-related Orphan Receptor gamma (RORg) (AID 2283011; active means hit-call score of the fitted dose curve at least 0.9, where 1 is the maximum)
Chain of human RAR-related Orphan Receptor gamma (RORg), RORC (gene 6097) (P51449 whole entry, looked up, the tested form may be a part): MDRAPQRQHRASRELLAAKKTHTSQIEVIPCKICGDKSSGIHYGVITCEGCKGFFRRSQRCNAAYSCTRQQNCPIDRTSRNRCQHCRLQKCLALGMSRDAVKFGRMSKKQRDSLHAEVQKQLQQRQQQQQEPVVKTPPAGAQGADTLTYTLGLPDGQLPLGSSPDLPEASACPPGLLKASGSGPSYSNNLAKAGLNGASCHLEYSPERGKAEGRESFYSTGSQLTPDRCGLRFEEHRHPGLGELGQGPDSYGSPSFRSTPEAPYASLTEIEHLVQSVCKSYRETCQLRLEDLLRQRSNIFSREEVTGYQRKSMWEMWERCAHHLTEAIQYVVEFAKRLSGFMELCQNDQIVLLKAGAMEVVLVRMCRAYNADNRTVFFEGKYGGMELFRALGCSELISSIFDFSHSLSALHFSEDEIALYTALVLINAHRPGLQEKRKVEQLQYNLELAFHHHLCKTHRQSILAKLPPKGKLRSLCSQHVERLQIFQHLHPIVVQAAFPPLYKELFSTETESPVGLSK
Summary of the method: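 Reporter transcripts from a transfected RORg-GAL4 chimera in HepG2 cells were quantified 24 h after dosing by RT-PCR, 6-FAM labelling, HpaI digestion and capillary electrophoresis; increases over DMSO baseline were fitted.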

[10] = read-out: E-selectin (Homo sapiens) (UniProt P16581); experiment: BSK_3C_Eselectin: BioMAP Diversity Plus: 3C Assay for Eselectin Biomarker Activity (AID 2283015); settings: primary human endothelial cells (HUVEC); actives raise or lower the signal
Summary of the method: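 E-selectin ELISA readout, fitted bidirectionally relative to DMSO, taken 24 h post-dosing in HUVEC cultures of the 3C system. Overt cytotoxicity tracked with sulforhodamine B staining of parallel wells.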

[11] = read-out: Monocyte Chemoattractant Protein-1 (MCP1), CCL2 (gene 6347); experiment: BSK_3C_MCP1: BioMAP Diversity Plus: 3C Assay for Monocyte Chemoattractant Protein-1 (MCP1) Biomarker Activity (AID 2283017); settings: primary human endothelial cells (HUVEC); actives raise or lower the signal
Summary of the method: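 MCP-1 was measured by ELISA 24 h after dosing in primary HUVEC 3C cultures and fitted in both directions relative to DMSO; cytotoxicity was checked by SRB total-protein staining in parallel wells.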

[12] = read-out: Monocyte Chemoattractant Protein-1 (MCP1), CCL2 (gene 6347); experiment: BSK_4H_MCP1: BioMAP Diversity Plus: 4H Assay for Monocyte Chemoattractant Protein-1 (MCP1) Biomarker Activity (AID 2283018); settings: primary human endothelial cells (HUVEC); actives raise or lower the signal
Summary of the method: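 Primary human umbilical vein endothelium is exposed to chemical for 24 h before MCP-1 is assayed by ELISA. Concentration-response fitted bidirectionally relative to DMSO.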

[13] = read-out: Human Leukocyte Antigen - DR isotype (HLADR), HLA-DRA (gene 3122); experiment: BSK_3C_HLADR: BioMAP Diversity Plus: 3C Assay for Human Leukocyte Antigen - DR isotype (HLADR) Biomarker Activity (AID 2283019); settings: primary human endothelial cells (HUVEC); actives raise or lower the signal
Summary of the method: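 Bidirectional fitting against DMSO was applied to the HLA-DR ELISA signal from human umbilical vein endothelial cells, 24 h post-dose. Cytotoxicity came from parallel SRB total-protein staining; 3C proliferation was counted by SRB at 48 h.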

[14] = read-out: Interleukin-8 (IL8), CXCL8 (gene 3576); experiment: BSK_3C_IL8: BioMAP Diversity Plus: 3C Assay for Interleukin-8 (IL8) Biomarker Activity (AID 2283020); settings: primary human endothelial cells (HUVEC); actives raise or lower the signal
Summary of the method: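 Using DMSO-treated wells as the baseline, bidirectional curve fitting was applied to ELISA-measured IL-8 from human umbilical vein endothelial cultures sampled 24 h after compound addition.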

[15] = biological target: human Retinoic Acid Receptor beta (RARb), RARB (gene 5915) (UniProt P10826); experiment: ATG_RARb_TRANS: Attagene TRANS-FACTORIAL HepG2 Assay for human Retinoic Acid Receptor beta (AID 2283004; active means hit-call score of the fitted dose curve at least 0.9, where 1 is the maximum)
Chain of human Retinoic Acid Receptor beta (RARb), RARB (gene 5915) (P10826 whole entry, looked up, the tested form may be a part): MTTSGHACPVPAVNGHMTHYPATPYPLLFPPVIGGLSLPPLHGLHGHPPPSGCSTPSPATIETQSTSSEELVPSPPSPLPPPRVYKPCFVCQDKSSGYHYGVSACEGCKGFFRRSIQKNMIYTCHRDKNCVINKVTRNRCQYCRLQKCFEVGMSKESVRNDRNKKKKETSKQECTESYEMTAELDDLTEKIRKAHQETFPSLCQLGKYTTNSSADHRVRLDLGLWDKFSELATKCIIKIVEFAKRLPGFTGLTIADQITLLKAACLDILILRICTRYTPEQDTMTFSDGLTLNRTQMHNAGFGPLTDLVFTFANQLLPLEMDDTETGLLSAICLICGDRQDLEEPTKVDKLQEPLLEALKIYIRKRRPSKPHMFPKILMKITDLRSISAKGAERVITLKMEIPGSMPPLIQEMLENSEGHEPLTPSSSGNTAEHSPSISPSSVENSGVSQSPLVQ
Summary of the method: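 Induction of reporter mRNA from a chimeric RARb-Gal4 construct was measured by RT-PCR, FAM labelling, HpaI digestion and capillary electrophoresis. Measurements followed 24 h compound treatment of transiently transfected human HepG2 liver cells, with DMSO as baseline.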

[16] = biological target: Retinoic acid receptor alpha (Homo sapiens) (UniProt P10276); experiment: ATG_RARa_TRANS: Attagene TRANS-FACTORIAL HepG2 Assay for human Retinoic Acid Receptor alpha (RARa) (AID 2283005; active means hit-call score of the fitted dose curve at least 0.9, where 1 is the maximum)
Chain of Retinoic acid receptor alpha (Homo sapiens) (P10276 whole entry, looked up, the tested form may be a part): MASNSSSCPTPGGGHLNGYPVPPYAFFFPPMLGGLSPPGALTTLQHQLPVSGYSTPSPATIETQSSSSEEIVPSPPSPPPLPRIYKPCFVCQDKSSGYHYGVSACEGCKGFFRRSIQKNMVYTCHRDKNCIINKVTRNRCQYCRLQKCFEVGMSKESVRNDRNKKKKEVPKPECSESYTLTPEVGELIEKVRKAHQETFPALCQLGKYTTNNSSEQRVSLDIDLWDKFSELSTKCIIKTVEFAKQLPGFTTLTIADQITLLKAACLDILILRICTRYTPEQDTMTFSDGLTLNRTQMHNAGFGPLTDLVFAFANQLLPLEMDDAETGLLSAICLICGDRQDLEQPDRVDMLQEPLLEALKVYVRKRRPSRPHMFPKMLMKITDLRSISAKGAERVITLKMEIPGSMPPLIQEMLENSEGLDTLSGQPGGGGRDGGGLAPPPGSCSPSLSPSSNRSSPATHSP
Summary of the method: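 HepG2 transiently transfected with multiplex GAL4-UAS reporter units including a human RARa–GAL4 chimera; 24 h compound exposure. Reporter mRNA quantified by RT-PCR, 6-FAM labeling and capillary electrophoresis; gain of signal versus DMSO.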

[17] = biological target: human Retinoic Acid Receptor gamma (RARg), RARG (gene 5916) (UniProt P13631); experiment: ATG_RARg_TRANS: Attagene TRANS-FACTORIAL HepG2 Assay for human Retinoic Acid Receptor gamma (RARg) (AID 2283009; active means hit-call score of the fitted dose curve at least 0.9, where 1 is the maximum)
Chain of human Retinoic Acid Receptor gamma (RARg), RARG (gene 5916) (P13631 whole entry, looked up, the tested form may be a part): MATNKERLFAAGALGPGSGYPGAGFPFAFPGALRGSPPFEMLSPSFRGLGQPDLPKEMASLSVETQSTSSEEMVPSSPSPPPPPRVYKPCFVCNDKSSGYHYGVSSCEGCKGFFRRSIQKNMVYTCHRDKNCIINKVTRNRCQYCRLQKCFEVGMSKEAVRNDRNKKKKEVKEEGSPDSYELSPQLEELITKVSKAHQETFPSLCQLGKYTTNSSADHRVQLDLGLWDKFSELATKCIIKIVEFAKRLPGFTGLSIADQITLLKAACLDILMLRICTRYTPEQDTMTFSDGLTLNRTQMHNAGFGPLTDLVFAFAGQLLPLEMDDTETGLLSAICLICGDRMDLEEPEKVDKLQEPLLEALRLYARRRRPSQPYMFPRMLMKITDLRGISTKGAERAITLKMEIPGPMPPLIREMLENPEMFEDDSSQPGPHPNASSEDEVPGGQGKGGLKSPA
Summary of the method: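 Gain-of-signal relative to DMSO is reported from fluorescent capillary electrophoresis of RT-PCR reporter products. These came from HepG2 cells expressing transfected RARg-GAL4 chimeras with UAS reporters, harvested 24 h after dosing.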

[18] = biological target: Retinoic acid receptor RXR-alpha (Homo sapiens) (UniProt P19793); experiment: ATG_RXRa_TRANS: Attagene TRANS-FACTORIAL HepG2 Assay for human Retinoid X Receptor alpha (RXRa) (AID 2283012; active means hit-call score of the fitted dose curve at least 0.9, where 1 is the maximum)
Chain of Retinoic acid receptor RXR-alpha (Homo sapiens) (P19793 whole entry, looked up, the tested form may be a part): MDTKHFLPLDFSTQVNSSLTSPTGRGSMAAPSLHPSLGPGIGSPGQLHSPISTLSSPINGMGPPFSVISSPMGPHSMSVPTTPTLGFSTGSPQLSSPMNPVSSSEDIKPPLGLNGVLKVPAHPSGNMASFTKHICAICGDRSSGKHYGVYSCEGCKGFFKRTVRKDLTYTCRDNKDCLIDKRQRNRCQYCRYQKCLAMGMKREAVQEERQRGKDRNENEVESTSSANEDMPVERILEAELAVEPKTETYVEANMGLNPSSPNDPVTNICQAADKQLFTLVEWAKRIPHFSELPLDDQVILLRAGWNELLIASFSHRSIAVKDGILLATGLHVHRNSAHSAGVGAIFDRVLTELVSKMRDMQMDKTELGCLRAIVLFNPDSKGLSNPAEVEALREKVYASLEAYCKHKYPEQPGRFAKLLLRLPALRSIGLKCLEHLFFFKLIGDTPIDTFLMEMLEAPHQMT
Summary of the method: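 Chimeric NR-GAL4 trans-activation in HepG2, 24 h treatment; reporter transcripts quantified by fluorescence on capillary electrophoresis, analysed for upward change from DMSO.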

[19] = biological target: human Retinoid X Receptor beta (RXRb), RXRB (gene 6257) (UniProt P28702); experiment: ATG_RXRb_TRANS: Attagene TRANS-FACTORIAL HepG2 Assay for human Retinoid X Receptor beta (RXRb) (AID 2283013; active means hit-call score of the fitted dose curve at least 0.9, where 1 is the maximum)
Summary of the method: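 After a 24 h incubation with test chemical, transfected HepG2 cells carrying NR-Gal4 fusions and GAL4-UAS reporter transcription units yield RNA whose reporter cDNA is FAM-labelled, HpaI-cut and sized by capillary electrophoresis; increases over DMSO are scored.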

[20] = read-out: Interleukin-1 alpha (IL1a), IL1A (gene 3552); experiment: BSK_BE3C_IL1a: BioMAP Diversity Plus: BE3C Assay for Interleukin-1 alpha (IL1a) Biomarker Activity (AID 2283016); settings: primary human bronchial epithelial cells; actives raise or lower the signal
Summary of the method: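 Measured in human lung primary bronchial epithelial cells: IL-1a by ELISA at 24 h after dosing, with bidirectional fitting against DMSO.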

Measured: AC50

Chain of E-selectin (Homo sapiens) (P16581 whole entry, looked up): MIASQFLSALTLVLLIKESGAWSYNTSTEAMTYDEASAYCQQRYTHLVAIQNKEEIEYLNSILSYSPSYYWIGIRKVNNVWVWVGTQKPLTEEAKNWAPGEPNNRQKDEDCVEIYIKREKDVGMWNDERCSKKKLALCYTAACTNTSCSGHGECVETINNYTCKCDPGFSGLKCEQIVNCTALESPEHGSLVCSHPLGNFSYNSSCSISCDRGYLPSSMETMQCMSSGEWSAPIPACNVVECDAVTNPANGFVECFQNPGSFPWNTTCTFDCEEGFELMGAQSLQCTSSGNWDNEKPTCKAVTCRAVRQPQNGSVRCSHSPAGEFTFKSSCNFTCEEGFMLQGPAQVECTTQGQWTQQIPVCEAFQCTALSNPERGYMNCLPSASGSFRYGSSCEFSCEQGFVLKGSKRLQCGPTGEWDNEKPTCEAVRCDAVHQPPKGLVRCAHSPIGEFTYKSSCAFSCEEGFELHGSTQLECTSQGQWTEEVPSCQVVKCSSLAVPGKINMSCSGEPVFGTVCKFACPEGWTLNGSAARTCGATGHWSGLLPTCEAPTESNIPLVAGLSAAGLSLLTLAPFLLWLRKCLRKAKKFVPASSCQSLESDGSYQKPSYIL

CNC(=O)CSP(=S)(OC)OC
not listed: [15] | [16] | [17] | [18] | [19] | [20]
inactive: all other assays above

CC(C)(C)C(O)C(Oc1ccc(Cl)cc1)n1cncn1 (stereo not drawn)
active: [8] 434 nM [middle of 5 runs] | [10] 3.36 µM | [13] 5.49 µM
inactive: [1] | [2] | [3] | [5] | [15] | [16] | [6] | [7] | [8] | [17] | [9] | [18] | [19] | [10] | [11] | [12] | [13] | [14]

CC(C)OC(=O)Nc1cccc(Cl)c1
active: [7] 50 µM | [8] 65.4 µM
not listed: [17]
inactive: all other assays above

COP(=S)(OC)Oc1ccc([N+](=O)[O-])cc1
active: [10] 8.4 µM | [11] 33.8 µM | [13] 17.4 µM | [14] 2.36 µM
not listed: [9] | [15] | [16] | [18] | [20]
inactive: all other assays above

COC(=O)c1ccccc1CS(=O)(=O)NC(=O)Nc1nc(OC)cc(OC)n1
not listed: [9] | [20]
inactive: all other assays above

CCN(CC)C(=O)SCc1ccc(Cl)cc1
active: [7] 37.1 µM | [11] 3.72 µM
not listed: [4] | [14] | [16]
inactive: all other assays above

O=C(O)COc1ccc(Cl)cc1Cl
not listed: [7] | [9] | [15] | [16] | [17] | [18] | [20]
inactive: all other assays above

CNC(=O)Oc1cccc(N=CN(C)C)c1
active: [1] 29 µM | [10] 20 µM | [13] 18.2 µM
not listed: [9] | [17]
inactive: all other assays above

O=S(=O)(O)C(F)(F)C(F)(F)C(F)(F)C(F)(F)C(F)(F)C(F)(F)C(F)(F)C(F)(F)F
active: [2] 17.5 µM | [5] 25.3 µM | [6] 31.9 µM | [19] 161 µM | [10] 12 µM and 17.6 µM
inactive: [1] | [2] | [3] | [5] | [6] | [8] | [9] | [18] | [19] | [10] | [11] | [12] | [13] | [14]

C#CCN1C(=O)COc2cc(F)c(N3C(=O)C4=C(CCCC4)C3=O)cc21
active: [7] 50 µM
not listed: [4] | [9] | [20]
inactive: all other assays above

COP(=S)(OC)Oc1ccc(SC)c(C)c1
active: [7] 33.3 µM | [8] 39.3 µM
not listed: [9] | [16] | [20]
inactive: all other assays above

O=C(O)CCCOc1ccc(Cl)cc1Cl
inactive: [1] | [2] | [3] | [5] | [15] | [16] | [6] | [7] | [8] | [9] | [18] | [19] | [10] | [20] | [11] | [12] | [13] | [14]
active: [7] 34.5 µM | [19] 27 µM
